For orientation: AC50 means the concentration at which the activity in the assay is half-maximal.

Each structure is given as a SMILES string. Calls of active or inactive are those of the source. Rule for the calls: active = hit-call score of the fitted dose curve at least 0.9, where 1 is the maximum; inactive = score below 0.9.

Read-out in the test: Urokinase-type plasminogen activator receptor (uPAR), PLAUR (gene 5329)
Briefly: BSK_BE3C_uPAR: BioMAP Diversity Plus: BE3C Assay for Urokinase-type plasminogen activator receptor (uPAR) Biomarker Activity (AID 2283039).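 For outcome: uPAR protein level measured by ELISA on the cells; cells exposed to compound for one day before measurement.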 Conditions: primary human bronchial epithelial cells; actives raise or lower the signal. Summed up:
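Primary human bronchial epithelial cells dosed for 24 h; uPAR quantified by ELISA with bidirectional fitting against DMSO. Overt cytotoxicity assessed in parallel cultures by SRB total-protein staining (0.1% SRB, 560 nm).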
In the case of `O=C(O)C1(c2ccc3c(c2)OC[C@H](Cc2ccc(-c4ccccc4)cc2)[C@H]3O)CCCC1`, the AC50 was 14.1 µM (active).
In the case of `N#Cc1cccnc1`, the outcome was inactive.
As for `Cc1cc(Cl)ccc1OC(C)C(=O)O` (centres undefined), the outcome was inactive.
As for `O=C(CCl)NCO`, the result was inactive.
Still for that read-out and setting: the result for `Nc1c(Oc2ccccc2)cc(O)c2c1C(=O)c1ccccc1C2=O` reads “inactive”; that for `Oc1cc(Cl)c(Cl)cc1Cl`, “inactive”; that for `C[C@]12CC[C@@H](O)C[C@@H]1CC[C@@H]1[C@@H]2CC[C@]2(C)C(=O)CC[C@@H]12`, “inactive”.
The same measure, in the same setting: in the case of `CCC(C)(C#N)N=NC(C)(C#N)CC` (centres undefined) it was “inactive”; in that of `NC(=O)CCl`, “inactive”.
On the same count and under the same terms, in the case of `CCCCN(CCCC)C(=S)[S-].CCCCN(CCCC)C(=S)[S-].[Ni+2]` it was “inactive”.
Regarding `CCCCOC(=O)COC(=O)c1ccccc1C(=O)OCCCC`, the result was inactive.
For the compound `CCCCCCCCCCCCc1cccc(S(=O)(=O)O)c1`, the AC50 was 29.1 µM (active).
With `O=C(N[C@H]1CN2CCC1CC2)c1ccc2c(c1)OCCO2`, the result was inactive.
Consider `Clc1cccc(Cl)c1Cl`, for which the result was inactive.
For the compound `Cc1cccc(OP(=O)(Oc2cccc(C)c2)Oc2cccc(C)c2)c1`, the outcome was inactive.
Turning to `c1ccc2sc(SNC3CCCCC3)nc2c1`, the result was inactive.
On the same count and under the same terms, in the case of `OCCCCO` it was “inactive”.
Same read-out and setting: in the case of `CC(C)O.CC(C)O.OCCN(CCO)CCO.OCCN(CCO)CCO.[Ti]` it was “inactive”.
Turning to `Oc1c(Br)cc(Br)cc1Br`, the AC50 is 20 µM (active).
With `Clc1cccc(Cl)c1`, the result was inactive.
With `CC(C)N(C(=O)CCl)c1ccccc1`, the result was inactive.
On the same count and under the same terms, in the case of `Nc1ccc(N)cc1` it was “inactive”; in that of `Oc1cccc(-c2ccccc2)c1`, “inactive”; in that of `COCC(=O)N(c1c(C)cccc1C)[C@H](C)C(=O)OC`, “inactive”.
For `O=C1C=CC(=O)c2ccccc21`, the AC50 is 4.59 µM (active).
As to `Cc1cc(Cl)ccc1N`, the result was inactive.
Regarding `O=C(Cc1ccccc1)OCCc1ccccc1`, the outcome was inactive.
Regarding `O=c1oc2ccccc2c(O)c1C(CC(O)c1ccc(-c2ccc(Br)cc2)cc1)c1ccccc1` (centres undefined), the AC50 was 5.34 µM (active).
Regarding `Oc1ccc(Cc2ccc(O)cc2)cc1`, the result was inactive.
Turning to `Cc1c([N+](=O)[O-])c(C)c([N+](=O)[O-])c(C(C)(C)C)c1[N+](=O)[O-]`, the result was inactive.
On the same count and under the same terms, the result for `CC(C)(COCC1CO1)COCC1CO1` (centres undefined) reads “inactive”.
Regarding `CCOC(=O)CC(=O)CCl`, the outcome was inactive.
Same read-out and setting: the result for `CCCCCCCCCCCCN(C)C` reads “inactive”; that for `CCOP(=S)(OCC)SCS(=O)(=O)C(C)(C)C`, “inactive”.

For the origin of these results see PubChem BioAssay (EPA / NIEHS).
